Reference: a collection of fitness landscapes (doi:10.1038/s41467-024-54723-y)
In all, about 18,000 sequences were measured (“TetR repression strength (sort-seq, GFP reporter)”: median about 0.23, highest 2% from about 0.68 on). The list comes from a sample in which the highest values are over-represented; it also holds similar and randomly drawn sequences.

molecular target: TetR (class B, Tn10) (UniProt P04483); assay: TetR repression strength (sort-seq, GFP reporter) (relative to tetO2 = 1); higher = stronger repression; settings: E. coli
In short: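 Repression strength was calculated by subtracting the read-weighted mean bin from the top bin index plus one and dividing by the unaltered operator's value. The plasmid library was low-copy in E. coli SIG10-MAX, with eight randomized operator positions between a constitutive promoter and sfGFP and constitutive TetR. Cultures grew 5 h at 37 °C in LB containing 50 µg/mL chloramphenicol before 10^6 cells were sorted by FACS into 13 fluorescence bins, each sequenced on Illumina. Three independent transformations were averaged for members having ≥30 reads in all replicates and a CV ≤0.5.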

Chain of TetR (class B, Tn10) (P04483 whole entry): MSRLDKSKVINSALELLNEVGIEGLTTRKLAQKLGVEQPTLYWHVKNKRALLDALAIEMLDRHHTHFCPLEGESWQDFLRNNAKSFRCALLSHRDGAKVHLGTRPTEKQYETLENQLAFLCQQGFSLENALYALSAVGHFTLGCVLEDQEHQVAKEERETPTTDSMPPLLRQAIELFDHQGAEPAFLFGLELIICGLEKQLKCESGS

Sequence	TetR repression strength
TCCCGTGCAGTGATAGAGA	0.647
TCCCTTATAGTAGGCGAGA	0.0601
TCCCCGTAAGTGAGAGAGA	0.149
TCCCAACAAGTCGCAGAGA	0.281
TCCCGGGCAGTCCTCGAGA	0.909
TCCCTGTAAGTGACGGAGA	0.796
TCCCCACCAGTGAGGGAGA	0.933
TCCCTAGTAGTAGTGGAGA	0.159
TCCCCAACAGTGTTGGAGA	0.292
TCCCTGTCAGTGTGAGAGA	0.0482
TCCCAGTCAGTGGCGGAGA	0.205
TCCCTTCTAGTATCGGAGA	0.317
TCCCGTCGAGTGAGAGAGA	0.396
TCCCTTAAAGTATGCGAGA	0.238
TCCCTCTAAGTTGAGGAGA	0.0793
TCCCAAATAGTGGGGGAGA	1.1
TCCCTACGAGTACTCGAGA	0.207
TCCCGCGCAGTGTAAGAGA	0.222
TCCCGGTTAGTGTAGGAGA	0.172
TCCCCTGTAGTGATAGAGA	0.387
TCCCTTCTAGTTCTGGAGA	0.402
TCCCGAGCAGTGAGAGAGA	0.689
TCCCTTTGAGTGAATGAGA	0.472
TCCCTTTGAGTTATCGAGA	0.384
TCCCCAAAAGTTTGTGAGA	0.0341
TCCCGGGTAGTCAAGGAGA	0.296

Sequence	TetR repression strength
TCCCCATTAGTAGTCGAGA	1.01
TCCCCAGTAGTGGGGGAGA	0.14
TCCCCTTCAGTAGCGGAGA	0.344
TCCCGAGCAGTGATTGAGA	0.701
TCCCCGCCAGTCTAGGAGA	0.681
TCCCGTCTAGTGTTAGAGA	0.851
TCCCTGCCAGTCTAGGAGA	0.415
TCCCAGAGAGTTAGCGAGA	0.557
TCCCCCCCAGTGGATGAGA	0.232
TCCCACTCAGTATGTGAGA	0.108
TCCCTCTGAGTTTGCGAGA	0.335
TCCCCGGGAGTCCACGAGA	0.252
TCCCCACCAGTGTCAGAGA	0.334
TCCCCTAGAGTCTGAGAGA	0.122
TCCCGGTCAGTGAAGGAGA	0.236
TCCCTTTGAGTAAGGGAGA	0.152
TCCCATACAGTGCGCGAGA	0.394
TCCCCGGCAGTATGTGAGA	0.189
TCCCGATGAGTTAAGGAGA	0.797
TCCCTATTAGTTTGCGAGA	0.417
TCCCTTGCAGTGATCGAGA	0.654
TCCCCCACAGTGTAAGAGA	0.183
TCCCGCCGAGTCGAGGAGA	0.36
TCCCTCAGAGTGATAGAGA	0.342
TCCCACAAAGTCAGTGAGA	0.0709
TCCCATCTAGTTGGAGAGA	0.371

Sequence	TetR repression strength
TCCCTATGAGTGCTAGAGA	0.452
TCCCACCAAGTGTTCGAGA	0.311
TCCCGTCAAGTAGCCGAGA	1.02
TCCCTATCAGTGATCGAGA	0.868
TCCCAATCAGTTAGGGAGA	0.146
TCCCTTCAAGTCATTGAGA	0.0199
TCCCCCTGAGTCATTGAGA	0.526
TCCCCCCTAGTACGTGAGA	0.814
TCCCAGCGAGTGAGCGAGA	0.153
TCCCCTTGAGTCTGAGAGA	0.333
TCCCTTCGAGTGATTGAGA	0.73
TCCCGGAGAGTTAATGAGA	0.225
TCCCGAATAGTGAGGGAGA	0.127
TCCCCTAAAGTGCGCGAGA	0.266
TCCCTATGAGTGATAGAGA	0.765
TCCCTTCAAGTGCTCGAGA	0.24
TCCCTAGCAGTAGTAGAGA	0.681
TCCCGGGCAGTACAAGAGA	1.05
TCCCGGGCAGTGAAGGAGA	0.251
TCCCCTTTAGTTGTAGAGA	0.246
TCCCCACAAGTTCGGGAGA	0.0657
TCCCCAGGAGTGGCTGAGA	0.0764
TCCCCTTGAGTGTTTGAGA	0.302
TCCCTCGAAGTGCTTGAGA	0.406
TCCCCGTGAGTGCATGAGA	0.122
TCCCCTCGAGTTGGGGAGA	0.121

Sequence	TetR repression strength
TCCCGTAGAGTAATGGAGA	0.344
TCCCACCGAGTAGGCGAGA	0.166
TCCCTGTGAGTGAGAGAGA	0.407
TCCCGTCAAGTGTCCGAGA	0.279
TCCCGTAAAGTTCCGGAGA	0.38
TCCCCTAGAGTGGTAGAGA	0.634
TCCCAGTCAGTGATCGAGA	0.322
TCCCCGTTAGTTTTAGAGA	0.25
TCCCTAGAAGTGACGGAGA	0.153
TCCCAGTCAGTAGGCGAGA	0.16
TCCCTCGGAGTGGGAGAGA	0.217
TCCCTATCAGTTACGGAGA	0.484
TCCCTTTTAGTGGTGGAGA	0.212
TCCCGAGCAGTGCTAGAGA	0.661
TCCCTTTAAGTGCGCGAGA	0.764
TCCCGGGGAGTGCAGGAGA	0.176
TCCCTTCCAGTTCTTGAGA	0.472
TCCCTCTCAGTTGATGAGA	0.736
TCCCTATGAGTTATAGAGA	0.439
TCCCCGGCAGTCTGCGAGA	0.266
TCCCTGAGAGTCGAAGAGA	1.18
TCCCTATCAGTCCGAGAGA	0.324
TCCCCTCCAGTGAAGGAGA	0.572
TCCCAGTAAGTCCGGGAGA	0.157
